HGIII-sPLA2 inh: Inhibits HGIII-sPLA2 liposome hydrolysis, primary screen; Q9NZ20; QFRET BODIPY PC-A2 liposome hydrolysis, fluorescence; inhibition, % at 12.2 µM; actives 0.56% (n = 370,000);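 active = inhibition above mean plus 3 SD of compounds lying within the high and low control bounds, cut at about 19% in these data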;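 note: 0% = median of test compound wells and 100% = no enzyme DMSO wells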
Target sequence (Q9NZ20 whole entry, looked up): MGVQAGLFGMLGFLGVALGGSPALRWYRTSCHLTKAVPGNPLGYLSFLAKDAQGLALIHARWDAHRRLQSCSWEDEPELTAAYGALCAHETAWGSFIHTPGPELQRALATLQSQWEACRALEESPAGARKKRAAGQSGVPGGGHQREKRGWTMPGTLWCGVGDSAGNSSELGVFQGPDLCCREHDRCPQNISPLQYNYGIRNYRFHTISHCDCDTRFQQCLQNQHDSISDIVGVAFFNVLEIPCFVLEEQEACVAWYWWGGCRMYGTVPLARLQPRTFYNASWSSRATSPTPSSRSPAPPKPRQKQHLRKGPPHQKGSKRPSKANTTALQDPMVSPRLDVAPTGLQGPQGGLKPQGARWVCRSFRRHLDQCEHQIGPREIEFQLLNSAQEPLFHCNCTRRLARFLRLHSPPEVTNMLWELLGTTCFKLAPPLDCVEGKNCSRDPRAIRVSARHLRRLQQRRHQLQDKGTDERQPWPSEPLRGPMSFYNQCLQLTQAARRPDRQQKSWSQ
MsrA inh: inhibits bovine methionine sulfoxide reductase A; purified bovine MsrA, absorbance read-out; actives 0.75% (n = 360,000); inhibition, % at 15.5 µM; AID 651718;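 note: 0% = vehicle wells with enzyme and 100% = reference inhibitor wells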
PG9 binder: binds the HIV-1 gp120 antibody PG9. TR-FRET gp120-PG9 antibody binding. inhibition, % at 6.7 µM. actives 0.43% (n = 360,000); in the data active = inhibition above about 8.5%
rCAG RNA binder: binds r(CAG) RNA repeats. r(CAG) RNA repeat, TO-PRO-1 dye displacement fluorescence. inhibition, % at 3 µM. actives 1.3% (n = 370,000);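 active = inhibition above the plate cutoff, the mean of all test compounds on that plate plus 3 SD, cut at about 35% in these data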;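 note: 0% = DMSO alone and 100% = 100 µM mitoxantrone as full dye displacement; higher means more dye released from RNA so lower well fluorescence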
bovine MsrA act: activators of bovine methionine sulfoxide reductase A; purified bovine MsrA, absorbance read-out; actives 0.3% (n = 360,000); activation, % at 10.6 µM; in the data active = activation above about 7.5%;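 note: 0% = vehicle and 100% = reference activator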
MsrA conf: confirmation of bovine MsrA inhibitors; shares compounds with MsrA inh; purified bovine MsrA, absorbance read-out; inhibition, % at 15.5 µM; actives 41% (n = 2,300);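 note: coupled to thioredoxin reductase with NADPH and selenocystamine and DMSO as substrate; 0% = vehicle only and 100% = full effect of reference inhibitor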
An asterisk follows results filed as active; x = not tested or not shown. Only some compounds are listed: those with a hit (about 3.2% of all), similar ones and a draw of the others. Cut-off read from the data, not from the text of the source, unless noted: active = inhibition above about 4.5%; inactive = the rest.

SMILES	HGIII-sPLA2 inh	MsrA inh	PG9 binder	rCAG RNA binder	bovine MsrA act	MsrA conf
O=C(Nc1nc2cc3c(cc2s1)OCO3)C1=COCCO1	3	5.2*	0	6	-5	2
Cc1cc(-c2ccccc2)c2c(=O)n(-c3ccccc3)[nH]c2n1	1	0	-11	4	-4	x
COc1cc(/C=C/C(=O)Nc2ccncc2)cc(OC)c1OC	7	4.7*	-1	0	-3	3
S=C(N/N=C/c1ccc2ncccc2c1)Nc1cccnc1	8	7.2*	0	-2	3	4
COC(=O)[C@]12C[C@H](CC(=O)NCCCN3CCCC3=O)C(=O)N(CCc3ccc(OC)c(OC)c3)C1=C[C@H](C(C)(C)C)O[C@@H]2C	5	x	x	-3	x	x
NS(=O)(=O)c1ccc(-c2ccc(C=O)o2)cc1	-1	4.7*	-2	1	-12	3
O=[N+]([O-])c1cc(-c2ccccc2)cc([N+](=O)[O-])c1O	-7	1	-1	11	-6	x
CC(=O)OC(=C(OC(C)=O)c1ccccc1)c1ccccc1	4	5.8*	1	0	-2	6.0*
Cc1ccc(C(=O)N/N=C\c2ccc[nH]2)cn1	11	6.6*	0	1	-3	4
O=C(N/N=C/c1ccc([N+](=O)[O-])cc1)c1[nH]ncc1Br	4	4.9*	0	-2	-11	3
CN(/N=C/c1cccs1)c1cc(=O)n(C)c(=O)[nH]1	7	9.0*	-1	3	-8	5.8*
O=C(OC12CCCN(C1)/C(=C/c1ccc(Cl)cc1)C2)c1ccno1 (centres undefined)	-6	x	x	3	x	x
COc1ccc(/C=N/Nc2nccnc2Cl)cc1	5	4.7*	0	-1	-5	2
NS(=O)(=O)c1ccc(N/N=C/c2ccc[nH]2)c([N+](=O)[O-])c1	18	5.1*	-16	9	-10	5.5*
Cc1ccc(NC(=O)[C@H]2CC(=O)O[C@@H]2c2ccccc2)cc1C	9	x	x	0	x	x
C=CCN1C(c2ccccc2)=CS/C1=C(\C#N)c1nnc2n1CCCCC2	4	4.8*	0	-7	-6	3
COc1ccc(CN2C(=O)Cc3c2nc(N)c2c(N)nc(N4CCOCC4)c(C#N)c32)cc1	-1	1	-3	27	-2	x
COc1ccc(N2CCN(CCCNC(=O)Cc3ccc(C(F)(F)F)cc3)CC2)cc1	11	x	x	1	x	x
N#Cc1cccc(NC(=O)OCCN2C(=O)CCC23CCC(c2ccc(Cl)cc2)CC3)c1 (centres undefined)	3	x	x	3	x	x
C=CCSc1nc2sc3c(c2c(=O)n1-c1ccccc1)CCN(C)C3	-5	4.9*	-2	9	0	1
NC(=O)CN1C(=O)C(O)(CC(=O)/C=C\c2ccc3c(c2)OCO3)c2ccccc21 (centres undefined)	6	4.8*	-1	6	-5	4
Cc1ccc(C(=O)N=c2sccn2C)cc1S(=O)(=O)N1CCOCC1	9	6.0*	-1	-2	-3	3
COC(=O)c1ccc(C)c(NC(=O)CCSc2ccc(C)cc2)c1	-8	0	-1	-2	-2	x
Cc1ccc(-n2c(SCC(=O)NCC3CCCO3)nc3ccccc3c2=O)cc1C (centres undefined)	3	0	0	-1	3	x
COc1ccc(/C=N/NC(=O)c2cc(=O)[nH]c3ccccc23)cc1OC	3	4.7*	-1	-4	-17	3
SMILES	HGIII-sPLA2 inh	MsrA inh	PG9 binder	rCAG RNA binder	bovine MsrA act	MsrA conf
Cc1ccc(NC(=O)c2ccccc2-c2ccccc2C(=O)O)cc1C	-2	2	-1	3	-3	x
CCCSc1nc(N2CCOCC2)c2c(c1C#N)CCCC2	-4	13*	1	2	-4	11*
COc1ccc(/C=N\NC(=O)/C(=C\Nc2nccc(C)n2)NC(=O)c2ccccc2)cc1	-1	8.2*	1	7	-2	7.7*
O=S(=O)(Nc1cccc(S(=O)(=O)N2CCOCC2)c1)c1ccc(Cl)s1	-12	-1	-3	8	-11	x
CCOC(=O)[C@]12CCCC=C1N(CCc1ccc(OC)c(OC)c1)C(=O)[C@H](CC(=O)NCc1ccc(C)o1)C2	-18	-1	-1	1	x	x
CCOc1cc(S(=O)(=O)NCCc2ccccc2C)c(OCC)cc1-n1cnnn1	-30	2	-1	-8	4	x
Cc1cc(/C=C(/C#N)c2cccc(F)c2)c(C)n1-c1cccnc1	8	26*	-1	-5	-4	27*
Nc1ccccc1SC(CC(=O)c1ccccc1)c1ccc([N+](=O)[O-])cc1 (centres undefined)	1	2	1	8	6	x
COCc1c(C(=O)N/N=C/c2ccc(C)o2)nnn1-c1nonc1N	1	6.6*	-1	0	-1	5
CC(=NNC(=O)CSc1nnc(-c2ccc(C(C)(C)C)cc2)n1-c1ccccc1)c1cccc2ccccc12	-5	x	x	12	x	x
COCCCNC(=O)C(=O)N/N=C/c1cc2c(cc1Br)OCO2	-2	5.0*	2	-4	-3	3
COc1ccc(/C=N/Nc2ccccn2)cc1O	-3	6.1*	-4	1	-5	3
O=C1c2cccc3cc([N+](=O)[O-])cc(c23)C(=O)N1/N=C/c1ccc(O)cc1O	-3	4.7*	-2	2	-5	2
O=C1OC(c2ccc(Cl)cc2)=N/C1=C\C=C\c1ccco1	-3	4.7*	-2	11	0	4
CCOC(=O)C1CCN(C(=O)c2c(C)oc3c2C(=O)c2ccccc2C3=O)CC1	1	9.3*	6	12	2	14*
CCOC(=O)Cn1cc(/C=N/NC(=O)c2ccc(C#N)cc2F)c2ccccc21	-11	6.2*	-1	3	-4	4
C=CCN(CC#Cc1ccccc1)Cc1ccc(OC)cc1	6	x	x	2	x	x
CC(=O)c1cc(-c2ccccc2)n(CC(=O)NCc2ccccc2Cl)c1C	-5	x	x	5	x	x
O=C(N/N=C/c1ccco1)c1cc(=O)[nH]c2ccccc12	1	2	-2	4	-5	x
CCOC(=O)/C(C#N)=C/Nc1ccccc1NS(=O)(=O)c1cccc(C(C)=O)c1	-8	6.0*	-1	24	-3	3
COC(=O)[C@]12C[C@H](CC(=O)NCCCCc3ccccc3)C(=O)N(CCC3=CCCCC3)C1=C[C@H](COCc1ccccc1)O[C@@H]2C	-12	0	-1	7	x	x
CCN(CC)c1ccc(C=NNc2ccc([N+](=O)[O-])cn2)cc1	8	0	-3	8	-3	x
O=[N+]([O-])c1cc(S(=O)(=O)Nc2ccccc2)ccc1Nc1ccccc1	-18	5.7*	-2	12	-5	4
Cc1cc(=O)oc2c(C(=O)/C=C\c3cccs3)c(O)ccc12	-3	5.2*	-1	6	-6	6.3*
CN(C)c1ccc(C(=O)Nc2ccc(S(=O)(=O)NC3=NCCCCC3)cc2)cc1	-7	5.1*	-2	5	-6	2
O=C(CCc1nc2ccccc2[nH]1)N1CCN(C(=O)c2ccco2)CC1	-6	0	2	2	0	x
CCS(=O)(=O)Nc1ccc(C2=NN(C(=O)c3ccco3)C(c3ccco3)C2)cc1 (centres undefined)	1	5.1*	-1	21	0	3

High-throughput results deposited in PubChem by The Scripps Research Institute Molecular Screening Center.
